Common to all, as to experiment: NCI-60 one-dose screen, 48 h (100 = growth as untreated, 0 = no growth, -100 = all killed)
Holding throughout (conditions): 10 µM unless noted

Test [1] concerns SR leukemia.
Test [2] deals with RPMI-8226 leukemia.
The test system of test [3] is OVCAR-8 ovarian.
In test [4] the test system is OVCAR-5 ovarian.
Test [5] has as its system OVCAR-4 ovarian.
The test system of test [6] is SK-OV-3 ovarian.
The subject of test [7] is IGROV1 ovarian.
The subject of test [8] is OVCAR-3 ovarian.
The test system of test [9] is HS 578T breast.
In test [10] the test system is NCI/ADR-RES ovarian.

This is part of a sample that, as a whole, favours compounds with a hit. Of some 83,000 tested, about 20% had one in any assay.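 Values shown are percent growth following 48 h exposure of cells in 96-well plates to a single concentration of compound; below 10 was considered active.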 Unmarked numbers belong to inactive results. The source made the active and inactive calls.

With `C#CCN(C)CCCOc1ccc(NCc2ccc(C(=O)NO)cc2)cc1Cl`, the growth was 15.7% in test [1]; 9.94% (active) in test [2]; 14.7% in [3]; 23.4% in test [4]; 31.3% in test [5]; -4.09% (active) in test [6]. Further, the growth in [7] is 15.6%; in test [8] it was 24.3%; in test [9] it was 25%; in test [10], 7.57% (active).
Consider `N#C/C(=N\Nc1ccc(F)cc1)C(=O)Nc1cc(-c2ccccc2)nn1-c1ccccc1`, for which the growth in [1] was 24.1%; in test [2], 11.9%; in test [3], 11%; in test [4] it was 19.8%; in test [5] it was 1.96% (active); in test [6] it was -14.8% (active). Besides, the growth is 24.7% in test [7], 11.2% in test [8] and 3.07% (active) in [10].
With `O=C1[C@@H]2Cc3c([nH]c4ccccc34)[C@H](c3ccc(Br)cc3)N2C(=O)CN1C1CCN(Cc2c(Cl)cccc2Cl)CC1`, the growth in test [1] was 91.7%; in test [2], 79.9%; in test [3] it was 94.6%; in test [4] it was 99.4%; in test [5], 86.2%; in [6], 86.7%. Moreover, the values for the growth in test [7], in test [9] and in [10] were 84.7%, 90.1% and 90.9%, respectively.
As to `COc1ccc(OC)c(NC(=O)CCCCCCNC(=O)C(O)(O)C(F)(F)F)c1`, the growth in [1] is 12.9%; in test [2], 20.9%; in test [3], 23.4%; in [4] it was 26.3%; in test [5], 86.7%; in [6], 6.28% (active). Besides, the growth in test [7] was 55.2%; in test [8] it was 40.5%; in [10], 32.8%.
As to `CC(=C(c1ccc(OCCN(C)C)cc1)c1ccc(OCCN(C)C)cc1)c1ccc(Cl)cc1`, the growth is -36.1% (active) in test [1]; -42.7% (active) in test [2]; -46.9% (active) in test [3]; -69% (active) in [4]; -17.4% (active) in test [5]; 77.5% in test [6]. Further, the growth is -76.8% (active) in test [7], -55.5% (active) in [8] and -49.8% (active) in test [10].
As to `CC(C)(C)c1cc(NC(=O)Nc2ccc(-c3cn4c5c(sc4n3)CCc3c[nH]cc3-5)cc2)no1`, the growth in test [1] is 2.1% (active); in test [2], -18.6% (active); in test [3], 32.7%; in [4], 47.7%; in [5], 49%; in test [6], 33.7%. Besides, the growth was 38% in test [7] and -10.4% (active) in test [9].
Turning to `C#CCOc1ccccc1/C=N/Nc1nc(-c2ccc(Cl)cc2)cs1`, the growth in test [1] was 101%; in test [2], 91.5%; in test [3], 98.1%; in test [4], 92.3%; in [5], 87.8%; in test [6], 93.9%. For the same compound, the growth in test [7] is 77.8%; in test [8], 98.8%; in [10], 94.2%.
For the compound `CC(C)(C)c1cc(NC(=O)Nc2ccc(-c3cn4c5c(sc4n3)CCc3cn(CCCN4CCCCC4)cc3-5)cc2)no1`, the growth in test [1] is -14% (active); in test [2], -19.5% (active); in test [3], -52% (active); in test [4], -32.4% (active); in [5] it was -78.4% (active); in [6], 97%. Also, the growth was -78.5% (active) in [7] and 38.4% in test [9].
Consider `Cc1csc(/N=C(N)/N=C(\N)c2cccc(Br)c2)n1`, for which the growth in test [1] was 66.9%; in [2], 102%; in [3] it was 96.5%; in test [4], 102%; in [5] it was 95.5%; in test [6], 91.5%. Moreover, the growth in test [7] was 81.4%; in [8], 107%; in test [10] it was 72.7%.
Take `CSc1ccc(/C(=N/N=C(N)N)c2ccc(Cl)cc2)cc1`: the growth is -15.7% (active) in test [1]; 6.98% (active) in [2]; -18.4% (active) in test [3]; 11.4% in [4]; 57% in test [5]; 24.7% in [6]. Further, the growth was 4.76% (active) in [7], 4% (active) in [9] and -3.46% (active) in test [10].
Turning to `CCOC(=O)c1ccc(NC2=CC(=O)C(C)=C(C)C2=O)cc1`, the growth is 50.3% in [1]; 66.1% in test [2]; 83.7% in test [3]; 104% in [4]; -63% (active) in test [5]; 92% in test [6]. Further, the growth in test [7] was 79.2%; in [8], 0.628% (active); in test [10], 65.4%.
Consider `CNC(=O)c1cc(-n2ccc3cc(NC(=O)Nc4ccc(N5CCN(C)CC5)c(C(F)(F)F)c4)ccc32)ccn1`, for which the growth is -32.6% (active) in test [1]; -11.2% (active) in test [2]; 97.7% in test [3]; 90% in test [4]; 84.5% in test [5]; 105% in [6]. Also, the results for the growth in test [7], in test [9] and in [10] were 91.9%, 67% and 98%, respectively.
As for `COc1ccc(N2CCN(C3=C(Cl)C(=O)c4ncccc4C3=O)CC2)cc1`, the growth is 0.311% (active) in test [1]; 23.2% in test [2]; 74.8% in [3]; 112% in [4]; 48.2% in test [5]; 81% in [6]. In addition, the growth in test [7] is 80.7%; in test [9] it was 70.2%.
For `Clc1ccc2[nH]cc(-c3cncn3CCc3ccc4c(c3)OCO4)c2c1`, the growth was 62.1% in [1]; 42.5% in test [2]; 76% in test [3]; 76.2% in [4]; 33% in test [5]; 81% in test [6]. The growth in [7] was 76.8%; in test [8], 67.6%; in test [10] it was 78.6%.
